For 59 compounds, Potency and outcome results are on record in PubChem BioAssay (NCATS).

The nature of assay [1]: qHTS to identify inhibitors of the type 1 interferon - major histocompatibility complex class I in skeletal muscle: primary screen against the NCATS LOPAC collection (AID 1347405).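 Further: lytic HiBiT luminescence reporting HLA-B protein level.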 Further: potency means the concentration at half of the fitted maximal effect. In short, it runs like this: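 Immortalized human C25cl48 myoblasts with HiBiT knocked into endogenous HLA-B*08:01 were stimulated with 4.0 ng/ml IFN-beta and given compounds in a 7-point, 1:4.3 titration from 46 uM final; after 24 hrs, lytic HiBiT luminescence was read.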

Assay [2] is described as follows: qHTS for inhibitors of adenylyl cyclases using a fission yeast platform: a pilot screen against the NCATS LOPAC library (AID 1347410). A digest of the protocol:
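GFP from fbp1-GFP reporter, read by Acumen laser cytometry, indicates AC inhibition in fission yeast expressing AC9, GNAS and PDE4D2. Cells grown 18 h in the dark at 30C with compounds, final up to 57 uM.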

Records with an inconclusive call do not appear. A call without a number means that no potency is given here. Active and inactive are the calls of the source. The call rests on the fitted dose curve; in most records, active means well fitted curve in the direction sought with a large enough effect; inconclusive means small, poorly fitted or top-dose-only effect, or another doubt; inactive means no such curve, though single readings can be large; an effect the other way counts as inactive or inconclusive.

Turning to `O=C(O)CNC(=O)C(CS)Cc1ccccc1` (stereo not drawn), the Potency entry in assay [1] is “inactive”. Also, in assay [2], the call was inactive.

For `O=C(CCc1ccncc1)NNC(=O)N1Cc2ccccc2Oc2ccc(Cl)cc21`, the Potency entry in assay [1] is “inactive”. For the same compound, the compound was classed as inactive in assay [2].

With `N.N.N.N.N.N.N.N.N.N.N.N.N.N.O.O.[Ru+4].[Ru+5].[Ru+5]`, the Potency result in assay [1] was “inactive”. Moreover, in assay [2], the result was inactive.

For `C[N+](C)(C)CCOP(=O)(O)OP(=O)([O-])OC[C@H]1O[C@@H](n2ccc(N)nc2=O)[C@H](O)[C@@H]1O`, the Potency entry in assay [1] was “inactive”. In addition, the compound was classed as inactive in assay [2].

On to `CCCCCCCCCCCCCCCC(=O)OC(CC(=O)O)C[N+](C)(C)C` (stereo not drawn), for which the Potency entry in assay [1] is “inactive”. Besides, the outcome in assay [2] was inactive.

For the compound `CC[C@H]1OC(=O)[C@H](C)[C@@H](O[C@H]2C[C@@](C)(OC)[C@@H](O)[C@H](C)O2)[C@H](C)[C@@H](O[C@@H]2O[C@H](C)C[C@H](NC)[C@H]2O)[C@](C)(O)C[C@@H](C)CN(C)[C@H](C)[C@@H](O)[C@]1(C)O`, in assay [1], the Potency entry was “inactive”. Besides, in assay [2], the compound was classed as inactive.

As to `O=C(O)CCCC[C@@H]1CCSS1`, the Potency entry in assay [1] was “inactive”. Further, the compound was classed as inactive in assay [2].

Turning to `O=[N+]([O-])c1ccc(CSc2ncnc3c2ncn3[C@@H]2O[C@H](CO)[C@@H](O)[C@H]2O)cc1`, the Potency result in assay [1] was “inactive”. Besides, in assay [2], the compound was called inactive.

Take `Oc1ccccc1O`: in assay [1], the Potency result was “inactive”. Also, the call in assay [2] was inactive.

For the compound `N#C/C(=C\c1ccc(-c2cc(Cl)ccc2Cl)o1)C(=O)Nc1cccc2ncccc12`, the Potency in assay [1] is 14.1 µM (active). Moreover, in assay [2], the compound was classed as inactive.

Consider `NCC1OC(O[C@H]2[C@H](O)[C@@H](OC3C(O)C(N)CC(N)C3OC3OC(CO)C(O)C(O)C3N)O[C@@H]2CO)C(N)C(O)C1O` (stereo partly drawn), for which the Potency result in assay [1] was “inactive”. Also, in assay [2], the outcome was inactive.

Regarding `CNC(=O)[C@H]1O[C@@H](n2cnc3c(NCc4ccc(N)cc4)ncnc32)[C@H](O)[C@@H]1O`, in assay [1], the Potency entry was “inactive”. In addition, the call in assay [2] was inactive.

On to `CC(C)NC[C@@H](O)c1ccc(O)c(O)c1`, for which, in assay [1], the Potency result was “inactive”. Further, in assay [2], the result was inactive.

For the compound `O=C(c1ccc(Cl)cc1)N1CCN(c2ccc([N+](=O)[O-])c3ncccc23)CC1`, the Potency result in assay [1] is “inactive”. Besides, in assay [2], the call was inactive.

For the compound `C=CC(C)=C[C@@]1(C)SC(=O)C(C)=C1O`, the Potency entry in assay [1] was “inactive”. For the same compound, the outcome in assay [2] was inactive.

Consider `Fc1ccc(C(OCCCc2cnc[nH]2)c2ccc(F)cc2)cc1`, for which the Potency entry in assay [1] is “inactive”. Besides, in assay [2], the outcome was inactive.

With `CCCCC#Cc1nc(NC)c2ncn([C@@H]3O[C@H](CO)[C@@H](O)[C@H]3O)c2n1`, in assay [1], the Potency result is “inactive”. Besides, the result in assay [2] was inactive.

In the case of `COc1ccccc1CN[C@@H]1CCCN[C@@H]1c1ccccc1`, in assay [1], the Potency entry was “inactive”. Further, the outcome in assay [2] was inactive.

`O=C1/C(=C/c2ccsc2)CC/C1=C\c1cccs1`: the Potency entry in assay [1] was “inactive”. Also, the compound was classed as inactive in assay [2].

In the case of `OC[C@H]1O[C@@H](n2cnc3c(NC4CCCC4)ncnc32)[C@H](O)[C@@H]1O`, the Potency result in assay [1] was “inactive”. Further, the outcome in assay [2] was inactive.

As to `Nc1nc2c(ncn2[C@@H]2O[C@H](CO)[C@@H](O)[C@@H]2O)c(=O)[nH]1`, the Potency result in assay [1] is “inactive”. In addition, the compound was classed as inactive in assay [2].

With `CO/N=C(\C(=O)N[C@@H]1C(=O)N2C(C(=O)O)=C(COC(C)=O)CS[C@H]12)c1csc(N)n1`, the Potency entry in assay [1] is “inactive”. Also, in assay [2], the outcome was inactive.

Take `OCC1O[C@H](O)C(Cl)C(O)C1O` (stereo partly drawn): in assay [1], the Potency result was “inactive”. Also, the outcome in assay [2] was inactive.

On to `O=C(O)CC1CCCc2ccccc2C1O` (stereo not drawn), for which the Potency result in assay [1] is “inactive”. Also, the outcome in assay [2] was inactive.

For `NCCSSCCN`, in assay [1], the Potency entry is “inactive”. In addition, the compound was called inactive in assay [2].

`COc1ccc(C(=O)/C(Cc2cc(OC)c(OC)c(OC)c2)=C(\C(=O)O)c2ccc3c(c2)OCO3)cc1`: the Potency in assay [1] was 14.1 µM (active). In addition, in assay [2], the call was inactive.

As for `O=C1NC(=O)c2c1c(-c1ccccc1)cc1[nH]c3ccc(O)cc3c21`, in assay [1], the Potency was 14.1 µM (active). Besides, in assay [2], the compound was classed as inactive.

Consider `COC(=O)c1c(C)[nH]c(C)c1C(=O)c1ccccc1Cc1ccccc1`, for which the Potency entry in assay [1] is “inactive”. For the same compound, the compound was classed as inactive in assay [2].

As for `CCN(CC)c1ncnc2c1ncn2[C@@H]1O[C@H](COP(=O)(O)OP(=O)(O)C(Br)(Br)P(=O)(O)O)[C@@H](O)[C@H]1O`, in assay [1], the Potency result was “inactive”. Also, in assay [2], the compound was called inactive.

As for `COCCOc1cc2nc[nH]c(=O)c2cc1OCCOC`, the Potency result in assay [1] was “inactive”. The result in assay [2] was inactive.

Turning to `O=C(Nc1ccncc1)c1cc([N+](=O)[O-])ccc1Cl`, the Potency in assay [1] was 15.8 µM (active). Also, the outcome in assay [2] was inactive.

For `O=C(CCCCCN1CCN(c2ccccc2-c2ccccc2)CC1)NC1CCCc2ccccc21` (stereo not drawn), the Potency result in assay [1] was “inactive”. In addition, the compound was classed as inactive in assay [2].

Regarding `COc1ccc(Br)cc1S(=O)(=O)NC(=O)/C=C/c1ccccc1Cc1ccc2ccccc2c1`, the Potency entry in assay [1] was “inactive”. For the same compound, the outcome in assay [2] was inactive.

For the compound `CNCC[C@H](Oc1ccc(C(F)(F)F)cc1)c1ccccc1`, the Potency entry in assay [1] was “inactive”. Moreover, the compound was called inactive in assay [2].

For the compound `O=C(O)CC[C@@H](C(=O)O)N1C(=O)c2ccccc2C1=O`, the Potency result in assay [1] was “inactive”. For the same compound, the compound was classed as inactive in assay [2].

For the compound `NC(CCCP(=O)(O)O)C(=O)O` (stereo not drawn), the Potency entry in assay [1] was “inactive”. In addition, in assay [2], the outcome was inactive.

For `S=C(S)OC1CC2CC1C1CCCC21` (stereo not drawn), the Potency result in assay [1] was “inactive”. The outcome in assay [2] was inactive.

Take `CC(=O)N[C@H](C(=O)O)C(C)(C)SN=O`: the Potency result in assay [1] is “inactive”. Moreover, in assay [2], the outcome was inactive.

Consider `N=c1ccn2c(n1)O[C@H]1[C@H](O)[C@@H](CO)O[C@H]12`, for which the Potency entry in assay [1] is “inactive”. The compound was classed as inactive in assay [2].

Regarding `N#C/C(=C\c1ccc(O)c(O)c1)C(=O)c1ccc(O)c(O)c1`, in assay [1], the Potency entry is “inactive”. The outcome in assay [2] was inactive.

For `Oc1cc2c(cc1O)CN(C(=S)NCCc1ccc(Cl)cc1)CCC2`, the Potency result in assay [1] is “inactive”. Also, the call in assay [2] was inactive.

Turning to `Fc1ccc2[nH]c(CN3CCN(c4ccccn4)CC3)cc2c1`, the Potency entry in assay [1] is “inactive”. In assay [2], the result was inactive.

Turning to `O=C(c1ccc(OCCCc2cnc[nH]2)cc1)C1CC1`, in assay [1], the Potency entry was “inactive”. Besides, in assay [2], the result was inactive.

For the compound `CS(=O)(=O)c1ccc(-n2nc(C(F)(F)F)cc2-c2ccc(F)cc2)cc1`, the Potency entry in assay [1] was “inactive”. Also, the outcome in assay [2] was inactive.

As to `CC(C)NC[C@H](O)COc1cccc2[nH]ccc12`, in assay [1], the Potency result is “inactive”. The outcome in assay [2] was inactive.

Consider `Cn1c(=O)c2[nH]c(-c3ccccc3)nc2n(C)c1=O`, for which, in assay [1], the Potency result is “inactive”. The outcome in assay [2] was inactive.

As to `COc1ccc2c(c1)CCC1C2CC[C@@]2(C)C1CC[C@@H]2NCCCCCCN1C(=O)CCC1=O` (stereo partly drawn), the Potency entry in assay [1] was “inactive”. Moreover, the compound was classed as inactive in assay [2].

`Fc1cccc(/C=N/N=C/c2cccc(F)c2)c1`: the Potency entry in assay [1] was “inactive”. Moreover, the result in assay [2] was inactive.

`Clc1ccc(N2CCN(Cc3c[nH]c4ncccc34)CC2)cc1`: the Potency entry in assay [1] was “inactive”. The compound was classed as inactive in assay [2].

In the case of `CC1OC1P(=O)(O)O` (stereo not drawn), in assay [1], the Potency entry was “inactive”. In addition, the compound was classed as inactive in assay [2].

As for `Nc1ncnc2c1ncn2[C@@H]1O[C@H](COP(=O)(O)OP(=O)(O)OP(=O)(O)OP(=O)(O)OC[C@@H]2O[C@H](n3cnc4c(N)ncnc43)[C@@H](O)[C@H]2O)[C@@H](O)[C@H]1O`, the Potency entry in assay [1] is “inactive”. Besides, the call in assay [2] was inactive.

Take `Nc1nc(SCc2ccc([N+](=O)[O-])cc2)c2ncn([C@@H]3O[C@H](CO)[C@@H](O)[C@H]3O)c2n1`: the Potency entry in assay [1] was “inactive”. For the same compound, the outcome in assay [2] was inactive.

With `CN[C@H](CC(C)C)C(=O)N[C@H]1C(=O)N[C@@H](CC(N)=O)C(=O)N[C@H]2C(=O)N[C@H]3C(=O)N[C@H](C(=O)N[C@H](C(=O)O)c4cc(O)cc(O)c4-c4cc3ccc4O)[C@H](O)c3ccc(c(Cl)c3)Oc3cc2cc(c3O[C@@H]2O[C@H](CO)[C@@H](O)[C@H](O)[C@H]2O[C@H]2C[C@](C)(N)[C@H](O)[C@H](C)O2)Oc2ccc(cc2Cl)[C@H]1O`, the Potency result in assay [1] is “inactive”. Besides, the result in assay [2] was inactive.

`CN1[C@@H](CC(=O)c2ccccc2)CCC[C@H]1C[C@H](O)c1ccccc1`: in assay [1], the Potency result is “inactive”. Further, the compound was classed as inactive in assay [2].

For the compound `CC(C)(C=O)Cc1cc(C(C)(C)C)c(O)c(C(C)(C)C)c1`, the Potency result in assay [1] is “inactive”. The result in assay [2] was inactive.

On to `Cc1ccc(S(=O)(=O)/C=C/C#N)cc1`, for which the Potency in assay [1] is 12.6 µM (active). Also, the compound was called inactive in assay [2].

Take `NCCCS(=O)(=O)O`: the Potency result in assay [1] was “inactive”. Also, in assay [2], the outcome was inactive.

For the compound `CC(=O)/C=C1\C(=O)N(C)c2ccccc21`, in assay [1], the Potency is 22.4 µM (active). In addition, the compound was classed as inactive in assay [2].

Take `NO`: the Potency result in assay [1] was “inactive”. In addition, the compound was called inactive in assay [2].
